The values that follow come from the supplement of paper PMC13094657.

Each structure is given as a SMILES string. ± gives the standard deviation of the averaged measurements.

Experiment [1] relates to MDA-MB-231. Description: cell viability relative to vehicle unstimulated control (fraction); higher = more viable cells. The note with it: pre-treatment time: 18 h then 24 h IFNg/TNF.
In experiment [2] the test system is MDA-MB-231. The experiment is described as follows: kynurenine production, fold change vs DMSO IFNg/TNF control; higher = more kynurenine produced (less inhibition). The note with it: pre-treatment time: 18 h then 24 h IFNg/TNF. In a few lines:
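Fold change over cytokine-stimulated vehicle wells on the same plate is the measure used for kynurenine production, averaged across duplicate plates in the first screening round. MDA-MB-231 cells, seeded 24 h beforehand at 7 × 10^4/well in 96-well plates, were pre-treated 18 h with each natural product in 0.1% DMSO and stimulated 24 h at 37°C with IFNγ (1 U/ml) and TNF (6.25 ng/ml). Supernatants were read at 492 nm following trichloroacetic acid and p-dimethylaminobenzaldehyde treatment, against 0–100 μM standards.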
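Throughout, for cell viability relative to vehicle unstimulated control: viability of the cells left after supernatant collection, read with Deep Blue dye added for 4 h, as absorbance at 570 nm minus 600 nm.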

With `O=c1c(O)c(-c2ccc(O)c(O)c2)oc2cc(O)cc(O)c12` [Quercetin] (compound dose: 10 uM), the cell viability with MDA-MB-231 [1] worked out at 0.974 ± 0.095. For the same compound, in the experiment on MDA-MB-231 [2], the kynurenine production is 0.738 ± 0.2.
For the compound `C=C1C(OC(C)=O)C(OC(C)=O)C(OC(=O)c2cccnc2)C(C)(C)C=CC(C)C(OC(C)=O)C2(O)CC(C)(OC(C)=O)C(OC(=O)c3ccccc3)C2C1OC(C)=O` (stereo unspecified) [Pepluanin A] (compound dose: 10 uM), the cell viability with MDA-MB-231 [1] came to 1.11 ± 0.017. The kynurenine production with MDA-MB-231 [2] was 0.806 ± 0.06.
The matching figures for `COC(=O)C1=CO[C@@H](O[C@@H]2O[C@H](CO)[C@@H](O)[C@H](O)[C@H]2O)[C@@H]2C(COC(C)=O)=C[C@H](O)[C@H]12` [Daphylloside] (compound dose: 10 uM): 0.999 ± 0.062 and 0.888 ± 0.048.
As to `C[C@H](CC[C@@H](O[C@@H]1O[C@H](CO[C@@H]2O[C@H](CO)[C@@H](O)[C@H](O)[C@H]2O)[C@@H](O)[C@H](O)[C@H]1O[C@@H]1O[C@H](CO)[C@@H](O)[C@H](O)[C@H]1O)C(C)(C)O)[C@H]1CC[C@@]2(C)[C@@H]3CC=C4[C@@H](CC[C@H](O[C@@H]5O[C@H](CO[C@@H]6O[C@H](CO)[C@@H](O)[C@H](O)[C@H]6O)[C@@H](O)[C@H](O)[C@H]5O)C4(C)C)[C@]3(C)[C@H](O)C[C@]12C` [Mogroside V] (compound dose: 10 uM), the cell viability with MDA-MB-231 [1] was 0.989 ± 0.021. In addition, the kynurenine production in the experiment with MDA-MB-231 [2] amounted to 0.968 ± 0.19.
Take `C=C[C@]1(C)C[C@@H](OC(=O)CO)[C@]2(C)[C@H](C)CC[C@]3(CCC(=O)[C@@H]32)[C@@H](C)[C@@H]1O` [Pleuromutilin] (compound dose: 10 uM): the cell viability in the experiment with MDA-MB-231 [1] came to 1.01 ± 0.057. Also, the kynurenine production with MDA-MB-231 [2] is 0.861 ± 0.094.
For the compound `CC(=O)O[C@H]1C(=O)[C@@]2(C)[C@H]([C@H](OC(=O)c3ccccc3)[C@]3(O)C[C@H](OC(=O)[C@H](O)[C@@H](NC(=O)c4ccccc4)c4ccccc4)C(C)=C1C3(C)C)[C@]1(OC(C)=O)CO[C@@H]1C[C@@H]2O` [7-epi-Taxol] (compound dose: 10 uM), in the experiment with MDA-MB-231 [1], the cell viability was 0.791 ± 0.032. Moreover, the kynurenine production in the experiment with MDA-MB-231 [2] was found to be 0.3 ± 0.026.
`CC1(C)CC[C@]2(C(=O)O[C@@H]3O[C@H](CO)[C@@H](O)[C@H](O)[C@H]3O)CC[C@]3(C)C(=CC[C@@H]4[C@@]5(C)CC[C@H](O[C@@H]6O[C@H](C(=O)O)[C@@H](O[C@@H]7O[C@@H](CO)[C@H](O)[C@H]7O)[C@H](O)[C@H]6O)C(C)(C)[C@@H]5CC[C@]43C)[C@@H]2C1` [Araloside A] (compound dose: 10 uM): the cell viability with MDA-MB-231 [1] is 1.05 ± 0.032. Further, the kynurenine production with MDA-MB-231 [2] was found to be 1.31 ± 0.014.
As for `C=C1C[C@@]23CC[C@H]4[C@@](C)(CCC[C@@]4(C)C(=O)O[C@@H]4O[C@H](CO)[C@@H](O)[C@H](O)[C@H]4O)[C@@H]2CC[C@]1(O[C@@H]1O[C@H](CO)[C@@H](O)[C@H](O)[C@H]1O)C3` [Rubusoside] (compound dose: 10 uM), the cell viability in the experiment with MDA-MB-231 [1] was determined as 1.07 ± 0.02. The kynurenine production in the experiment on MDA-MB-231 [2] came out at 0.88 ± 0.065.
`C=C(C)[C@@H]1CC=C(CO)CC1` [Perillyl alcohol] (compound dose: 10 uM): the cell viability in the experiment on MDA-MB-231 [1] worked out at 1.036 ± 0.0039. Moreover, in the experiment with MDA-MB-231 [2], the kynurenine production came out at 0.905 ± 0.13.
Regarding `CC(C)(O)[C@@H]1CC[C@](C)([C@H]2[C@@H](O)C[C@@]3(C)[C@@H]4C[C@H](O)[C@H]5C(C)(C)[C@@H](O[C@@H]6OC[C@@H](O)[C@H](O)[C@H]6O[C@@H]6O[C@H](CO)[C@@H](O)[C@H](O)[C@H]6O)CC[C@@]56C[C@@]46CC[C@]23C)O1` [Astragaloside III] (compound dose: 10 uM), in the experiment with MDA-MB-231 [1], the cell viability amounted to 1.03 ± 0.069. Moreover, in the experiment on MDA-MB-231 [2], the kynurenine production was 0.822 ± 0.018.
As to `C=C1C(=O)O[C@H]2C1CC[C@@](C)(O)C13C=CC(C)(C21)C1(C3)C(=O)O[C@@H]2C3C(C)=CCC3[C@](C)(O)[C@H](OC(C)=O)CC21` (stereo partly specified) [Handelin] (compound dose: 10 uM), in the experiment with MDA-MB-231 [1], the cell viability came out at 0.83 ± 0.29. Further, the kynurenine production with MDA-MB-231 [2] is 0.709 ± 0.3.
The matching figures for `C=C1C[C@@]23CC[C@H]4[C@@](C)(CCC[C@@]4(C)C(=O)O)[C@@H]2CC[C@]1(O[C@@H]1O[C@@H](CO)[C@@H](O)[C@H](O)[C@@H]1O[C@@H]1O[C@@H](CO)[C@@H](O)[C@H](O)[C@@H]1O)C3` [Steviolbioside] (compound dose: 10 uM): 0.904 ± 0.19 and 1.05 ± 0.44.
As for `C/C=C(/C)C(=O)O[C@H]1[C@H](O)[C@]2(COC(C)=O)[C@H](O)C[C@]3(C)C(=CC[C@@H]4[C@@]5(C)CC[C@H](O[C@@H]6O[C@H](C(=O)O)[C@@H](O[C@@H]7O[C@H](CO)[C@@H](O)[C@H](O)[C@H]7O)[C@H](O)[C@H]6O[C@@H]6O[C@H](CO)[C@@H](O)[C@H](O)[C@H]6O)[C@](C)(CO)[C@@H]5CC[C@]43C)[C@@H]2CC1(C)C` [Isoescin IB] (compound dose: 10 uM), in the experiment on MDA-MB-231 [1], the cell viability was found to be 1.08 ± 0.074. In addition, the kynurenine production with MDA-MB-231 [2] came out at 0.802 ± 0.12.
